Counter-ions that a name gives are not always drawn.
System: Saccharomyces cerevisiae BY4741 SeMeCo community
Assay: z-score of subpopulation abundance vs DMSO median, subpopulation auxotrophic for HU; higher = larger share of this subpopulation than in DMSO controls
Conditions: 10 µM; 24 h; SM minimal medium; subpopulation (auxotrophy): HU
Procedure, shortened: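 Automated confocal microscopy of paraformaldehyde-fixed cells was used to follow a Saccharomyces cerevisiae BY4741 community carrying four plasmids, each restoring one auxotrophy and encoding a distinct fluorescent protein. The community was pre-grown overnight to OD600 1.0, diluted to 0.3, and added at 70 µl to 384-well plates acoustically predosed with library drugs (10 µM final) for 24 h of growth in minimal SM medium. Single-auxotroph fluorescent strains set thresholds and autofluorescence correction, and each subpopulation's abundance was scored as a z-score against the vehicle-well median.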

Compound	z-score of subpopulation abundance
NC(=O)OCC(COC(N)=O)c1ccccc1 [Felbamate]	-0.73
CCCN(CCC)CCc1cccc2c1CC(=O)N2 [Ropinirole HCl]	0.41
CC(=O)NO [Acetohydroxamic acid]	-0.11
COc1ccc2c3c1O[C@H]1C[C@@H](O)C=C[C@@]31CCN(C)C2 [Galanthamine HBr]	-0.13
O=C1CC2(CCCC2)CC(=O)N1CCCCN1CCN(c2ncccn2)CC1 [Buspirone HCl]	-0.07
Cc1ccc(-c2cc(C(F)(F)F)nn2-c2ccc(S(N)(=O)=O)cc2)cc1 [Celecoxib]	-0.62
Cc1cccc(N(C)C(=S)Oc2ccc3ccccc3c2)c1 [Tolnaftate]	-0.22
CC(C)Cc1ccc(C(C)C(=O)O)cc1 (stereo not given) [Ibuprofen Lysine]	-2.64
O=C(Nc1cc(Cl)cc(Cl)c1O)c1c(O)c(Cl)cc(Cl)c1Cl [Oxyclozanide]	-1.36
CN1CCN(CC(=O)N2c3ccccc3C(=O)Nc3cccnc32)CC1 [Pirenzepine dihydrochloride]	-0.67
O=C(O)CCc1nc(-c2ccccc2)c(-c2ccccc2)o1 [Oxaprozin]	-1.46
CC[C@H]1OC(=O)[C@H](C)[C@@H](O[C@H]2C[C@@](C)(OC)[C@@H](O)[C@H](C)O2)[C@H](C)[C@@H](O[C@@H]2O[C@H](C)C[C@H](N(C)C)[C@H]2O)[C@](C)(O)C[C@@H](C)C(=O)[C@H](C)[C@H]2OC(=O)O[C@@]21C [Erythromycin Cyclocarbonate]	0.76
CN1CCC(=C2c3ccccc3C=Cc3ccccc32)CC1 [Cyproheptadine hydrochloride]	-0.56
CC(Cc1ccc(O)c(O)c1)C(C)Cc1ccc(O)c(O)c1 (stereo not given) [Nordihydroguaiaretic acid (NDGA)]	-0.76
CCOc1cc(N)c(Cl)cc1C(=O)NCC1CN(Cc2ccc(F)cc2)CCO1 (stereo not given) [Mosapride]	0.02
C/C(=C\C(=O)OCCCCCCCCC(=O)O)C[C@@H]1OC[C@H](C[C@@H]2O[C@H]2[C@@H](C)[C@H](C)O)[C@@H](O)[C@H]1O [Mupirocin calcium]	1.13
Cc1cc(C)nc(NS(=O)(=O)c2ccc(N)cc2)n1 [Sulfamethazine Sodium Salt]	0.05
CCN(CC)CCNC(=O)c1cc(Cl)c(N)cc1OC [Metoclopramide]	1.02
O=C1[C@H]2CCCC[C@H]2C(=O)N1CCCCN1CCN(c2nsc3ccccc23)CC1 [Perospirone hydrochloride]	0.13
CS(=O)(=O)c1ccc([C@@H](O)[C@@H](CF)NC(=O)C(Cl)Cl)cc1 [Florfenicol]	0
COC(=O)C1=C(C)NC(C)=C(C(=O)OC(C)(C)CN(C)CCC(c2ccccc2)c2ccccc2)C1c1cccc([N+](=O)[O-])c1 (stereo not given) [Lercanidipine hydrochloride]	-0.84
O=c1[nH]c2ccccc2n1CCN1CCN(c2cccc(C(F)(F)F)c2)CC1 [Flibanserin]	-0.17
NC1CCN(c2nc3c(cc2F)c(=O)c(C(=O)O)cn3-c2ccc(F)cc2F)C1 (stereo not given) [Tosufloxacin p-Toluenesulfonate Hydrate]	-0.62
CC1(C)S[C@@H]2[C@H](NC(=O)[C@H](NC(=O)N3CCNC3=O)c3ccccc3)C(=O)N2[C@H]1C(=O)O [Azlocillin sodium salt]	-1.18
CCN(CC)CCOC(=O)c1ccc(N)cc1Cl [Chloroprocaine HCl]	-0.26

From the supplement of paper PMC8975748
